# Screening results deposited in PubChem by several laboratories.
# aDG glyco act – increases alpha dystroglycan glycosylation; Pro5-aDG cells, alpha-DG glycosylation AlphaScreen (IIH6); 0% Pro5, 100% B10-LARGE cell signal; activation, % at 10 µM; 360,000 compounds, 0.22% hits;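 active means activation of at least 8% versus controls, or a plate z-score of at least 8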;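 further: Pro5 are CHO cells carrying HIG-tagged alpha-DG that lacks glycosylation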
# PHOSPHO1 inh – PHOSPHO1 (human) inhibition | Q8TCT1 | recombinant PHOSPHO1, absorbance phosphatase assay | inhibition, % at 13.3 µM | 290,000 compounds, 1.1% hits; in the data active means inhibition above about 60%
# Target sequence (Q8TCT1 whole entry, looked up): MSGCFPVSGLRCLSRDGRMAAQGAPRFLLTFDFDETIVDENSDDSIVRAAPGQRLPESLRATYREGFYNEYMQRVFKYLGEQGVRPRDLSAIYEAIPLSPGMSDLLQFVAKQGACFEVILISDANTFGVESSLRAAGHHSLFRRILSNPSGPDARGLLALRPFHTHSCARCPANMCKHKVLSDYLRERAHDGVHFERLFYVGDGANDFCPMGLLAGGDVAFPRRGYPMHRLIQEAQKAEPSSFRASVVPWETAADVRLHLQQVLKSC
# rCAG RNA binder – r(CAG) repeat RNA binding | TO-PRO-1 dye displacement fluorescence | inhibition, % at 3 µM | 370,000 compounds, 1.3% hits | AID 651821;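 active means inhibition above the plate cutoff, the mean of all test compounds on that plate plus 3 SD, cut at about 35% in these data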;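 further: 0% = DMSO alone and 100% = 100 µM mitoxantrone as full dye displacement; higher means more dye released from RNA so lower well fluorescence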
# ALR H2O2 inh – blocks human ALR sulfhydryl oxidase activity. purified ALR, DTT oxidation, H2O2 HRP-luminol luminescence. inhibition, % (no concentration beside the values). 290,000 compounds, 3.8% hits. AID 485317;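 active means mean replicate inhibition above about 79%, with every replicate also reaching it, limit read from the data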
# APOBEC3G inh – APOBEC3G (human) deaminase inhibition. Q9HC16. recombinant A3G, ssDNA deamination FAM/TAMRA fluorescence. inhibition, % at 20 µM. AID 493012. 330,000 compounds, 0.28% hits;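 active means inhibition of at least 40% at 20 µM, with no more than 30% in the related APOBEC3A deaminase screen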;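 further: plate controls were DMSO wells with A3G for no effect and wells lacking A3G enzyme for full effect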
# A3A deaminase – human APOBEC3A DNA deaminase inhibition. recombinant A3A, FAM/TAMRA ssDNA deamination fluorescence. 330,000 compounds, 0.41% hits. AID 493011. inhibition, % at 20 µM. P31941;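 active means at least 40% inhibition at 20 µM here, with at most 30% in a related deaminase screen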;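 further: plate controls were A3A with DMSO for no effect and wells lacking A3A enzyme for full effect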
# Target sequence (P31941 whole entry, looked up): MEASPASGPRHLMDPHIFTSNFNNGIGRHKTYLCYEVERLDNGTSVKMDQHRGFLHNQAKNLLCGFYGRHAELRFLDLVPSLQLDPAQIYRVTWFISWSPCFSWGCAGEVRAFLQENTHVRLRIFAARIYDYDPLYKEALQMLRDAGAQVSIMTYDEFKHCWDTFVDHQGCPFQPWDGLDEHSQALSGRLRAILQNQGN
# Numbers without * were called inactive; u = inconclusive; x = not tested or not shown. Sampled rows, rich in hits. Any-hit rate of the full collection: about 5.4%.
SMILES,aDG glyco act,PHOSPHO1 inh,rCAG RNA binder,ALR H2O2 inh,APOBEC3G inh,A3A deaminase
Cc1csc(/N=C/c2ccc([N+](=O)[O-])cc2)n1,0,-10,9,85*,x,x
COCCNc1c(-c2ccc(OC)cc2)nc2ccc(Cl)cn12,0,37,-6,99*,0,0
NC1=NC[C@H](Cc2ccc(O)cc2)N1CC1CCCCC1,0,44,6,90*,-5,0
COc1ccc(-c2csc(NC(=O)CSc3nnnn3C)n2)cc1OC,0,x,4,98*,-9,-1
CC(C)(C)c1ccc(-c2n[nH]c(=S)n2C2CCCC2)cc1,0,91*,-1,47,0,-4
CN1C(=O)CC(N2CCN(C(c3ccccc3)c3ccccc3)CC2)C1=O (configuration not stated),0,-11,-6,-3,-5,-3
COC(=O)c1cc(Nc2cc(C)c3ccc(O)cc3n2)cc(C(=O)OC)c1,0,42,7,-2,-3,3
CCOC(=O)CC(=O)CSc1ccc2nnc(-c3ccc(C)cc3)n2n1,0,68*,11,x,-7,10
CCc1nnc(NS(=O)(=O)c2ccc(NS(=O)(=O)c3ccccc3[N+](=O)[O-])cc2)s1,0,44,12,-11,-9,-2
CCOc1ccccc1/C=N/NC(=O)c1cccc(S(=O)(=O)N(CC)CC)c1,0,27,0,-7,-7,-3
COc1ccc(-c2nc(CN3CCC(C(=O)NC4CCN(Cc5ccccc5)CC4)CC3)c(C)o2)cc1OC,1,4,-10,43,-4,-2
C[C@@H]1CN([C@H](C)CO)S(=O)(=O)c2ccc(Br)cc2O[C@@H]1CN(C)Cc1ccc(C(=O)O)cc1,0,x,14,x,x,x
CC(C)N1CCCCC(NC(=O)COCc2ccccc2)C1=O (configuration not stated),x,x,-2,x,x,x
O=C(CSc1nc2[nH]c(=O)cc(O)c2s1)Nc1ccc(Br)cc1,0,x,27,82*,-4,2
COc1ccc(-c2cc(-c3cccs3)c(C#N)c(SCC(=O)NCc3ccccc3)n2)cc1,0,0,1,1,-4,-4
CCn1cc(CNC(=O)CCc2nnc(CCC3CCCCC3)o2)cn1,0,-6,-7,-3,-5,-3
O=C(NNc1c2ccccc2nc2ccccc12)c1ccc(O)cc1O,0,21,32,98*,-1,6
Cc1ccc(C2c3c(oc4ccccc4c3=O)C(=O)N2c2nnc(C(C)C)s2)o1 (configuration not stated),0,3,7,97*,-4,-1
CCOC(=O)c1cc2ccccc2n1C1CCN(CCc2ccccc2)CC1,0,x,0,x,x,x
Cc1ccc(-c2nc(N)s[n+]2-c2ccccc2)cc1,0,11,2,-9,x,x
O=[N+]([O-])c1ccc(CSc2ncnc3ccccc23)cc1,0,-12,2,99*,-4,-2
COc1ccc(NC(=O)CN(C)S(=O)(=O)c2ccc3[nH]c(=O)oc3c2)cc1,0,63*,8,-1,-6,-6
S=C(N/N=C/c1ccc(Cl)cc1)N1CCOCC1,0,-5,6,12,-6,-2
Cc1nnc(SCC(=O)Nc2ccc(N3CCOCC3)cc2)n1Cc1ccccc1,0,x,0,99*,5,7
Cc1ccc(S(=O)(=O)Cc2ccc(C(=O)N3CCN(Cc4ccccc4)CC3)o2)cc1,0,-21,7,94*,8,27
SMILES,aDG glyco act,PHOSPHO1 inh,rCAG RNA binder,ALR H2O2 inh,APOBEC3G inh,A3A deaminase
COc1cc(OC)c(C2CC(=O)N3CN(c4ccc(C)cc4)CSC3=C2C#N)cc1OC (configuration not stated),0,96*,33,-36,39,5
CCOC(=O)[C@]12CCCCC/C=C\1N(Cc1ccc(OC)cc1)C(=O)[C@H]2CC(=O)NCCCOC,x,x,-2,x,x,x
Cc1n[nH]c(=S)n1-c1ccc(Cl)cc1,0,16,-2,89*,18,1
CN[C@H]1C[C@H]2c3[nH]c4cccc(-c5ccccc5)c4c3CCN2C[C@H]1[C@H](C)O,x,x,11,x,x,x
CCN1CCS/C1=C/C=C/C1=[N+](CC)CCS1,0,0,x,97*,x,x
C[C@@H]1CN([C@@H](C)CO)C(=O)CCCn2cc(nn2)CO[C@H]1CN(C)C(=O)Nc1cccc(F)c1,x,x,-1,x,x,x
Cn1nc(C(C)(C)C)cc1C(=O)NCc1ccc(N2CCCC2=O)cc1,4.7*,3,-5,-2,-1,1
Cc1ccc(NC(=O)CSc2nccn2Cc2ccco2)c(C)c1,0,14,-2,u,-2,3
CC(C)n1cc(C(=O)N2CCCC(N3CCN(c4cccc(Cl)c4)CC3)C2)cn1 (configuration not stated),0,51,-6,89*,-5,-7
O=C(NNS(=O)(=O)c1ccc([N+](=O)[O-])cc1)c1ccc([N+](=O)[O-])cc1,0,-14,3,-4,-9,-6
CC(=O)N1CCN=C1SCc1cccc(C(F)(F)F)c1,0,0,0,99*,-3,-1
C=CS(=O)(=O)N(C(=C)C(=O)OC)S(C)(=O)=O,x,x,5,x,x,x
COc1cccc(CNC(=O)[C@H]2CCCN2C(=O)[C@H]2CCCN2C(=O)c2ccc(C)cc2)c1,x,x,0,x,x,x
CCN(CC)C(=O)C1=C(C)N(CCC2=CCCCC2)C(=O)C(CC(=O)NCc2cccc3ccccc23)C1 (configuration not stated),0,x,1,x,x,x
CN1C(=O)CC(N2CCN(c3ccccc3)CC2)C1=O (configuration not stated),0,x,0,94*,-3,3
Fc1ccc(Cn2ccc3ccc(-c4ccc5ccn(Cc6ccc(F)cc6)c5c4)cc32)cc1,x,x,10,x,x,x
COc1ccc(N2CCN(C(=O)Cc3cccs3)CC2)cc1,0,-1,-1,97*,-3,-3
CCc1nc2ccc(C(=O)N3CCCC(C(N)=O)C3)cn2c1N(C)Cc1ccc(OC)cc1 (configuration not stated),0,x,-1,x,x,x
CCN(CC)CCCn1c2c(c(SCC(=O)Nc3cc(OC)cc(OC)c3)nc1=O)CCC2,0,x,-4,-362,-6,1
CN(C(=O)c1ccc2nc(N)sc2c1)c1ccccc1,0,18,-2,-1,-9,0
Cc1ccc(S(=O)(=O)Nc2ccc(-n3cnnn3)cc2)c(C)c1,0,x,4,x,-9,-5
CCc1nc(SCc2ccc(F)cc2)[nH]c(=O)c1C#N,0,-7,10,98*,-1,2
O=C(CSC1=NCCN1)C1COc2ccccc2O1 (configuration not stated),0,13,3,93*,-2,-2
COc1ccc(N2CCN(C(=O)CCCn3c(=O)[nH]c4ccsc4c3=O)CC2)cc1,0,-17,1,65,-5,-3
O=C(Nc1ccc(F)cc1)OCc1cn(Cc2ccc(F)c(F)c2)nn1,x,x,1,x,x,x
